# Paper PMC4336329 (PLoS ONE, 2015)
# Out of some 310,000 compounds screened, about 14,000 (4.5%) showed an effect of 50% or more. The effect is printed as a negative number. What follows is part of a selection rich in strong results, with near analogues and random picks from the rest.
# Target: human ether-à-go-go-related gene (hERG) potassium channel (human, UniProt Q12809)
# Experiment: primary screen, population patch clamp on CHO cells stably expressing hERG; higher = less effect of the substance
# 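Also: peak tail current of the secondary pulse compared with the same well before compound.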
# Sequence of human ether-à-go-go-related gene (hERG) potassium channel (Q12809 whole entry, looked up): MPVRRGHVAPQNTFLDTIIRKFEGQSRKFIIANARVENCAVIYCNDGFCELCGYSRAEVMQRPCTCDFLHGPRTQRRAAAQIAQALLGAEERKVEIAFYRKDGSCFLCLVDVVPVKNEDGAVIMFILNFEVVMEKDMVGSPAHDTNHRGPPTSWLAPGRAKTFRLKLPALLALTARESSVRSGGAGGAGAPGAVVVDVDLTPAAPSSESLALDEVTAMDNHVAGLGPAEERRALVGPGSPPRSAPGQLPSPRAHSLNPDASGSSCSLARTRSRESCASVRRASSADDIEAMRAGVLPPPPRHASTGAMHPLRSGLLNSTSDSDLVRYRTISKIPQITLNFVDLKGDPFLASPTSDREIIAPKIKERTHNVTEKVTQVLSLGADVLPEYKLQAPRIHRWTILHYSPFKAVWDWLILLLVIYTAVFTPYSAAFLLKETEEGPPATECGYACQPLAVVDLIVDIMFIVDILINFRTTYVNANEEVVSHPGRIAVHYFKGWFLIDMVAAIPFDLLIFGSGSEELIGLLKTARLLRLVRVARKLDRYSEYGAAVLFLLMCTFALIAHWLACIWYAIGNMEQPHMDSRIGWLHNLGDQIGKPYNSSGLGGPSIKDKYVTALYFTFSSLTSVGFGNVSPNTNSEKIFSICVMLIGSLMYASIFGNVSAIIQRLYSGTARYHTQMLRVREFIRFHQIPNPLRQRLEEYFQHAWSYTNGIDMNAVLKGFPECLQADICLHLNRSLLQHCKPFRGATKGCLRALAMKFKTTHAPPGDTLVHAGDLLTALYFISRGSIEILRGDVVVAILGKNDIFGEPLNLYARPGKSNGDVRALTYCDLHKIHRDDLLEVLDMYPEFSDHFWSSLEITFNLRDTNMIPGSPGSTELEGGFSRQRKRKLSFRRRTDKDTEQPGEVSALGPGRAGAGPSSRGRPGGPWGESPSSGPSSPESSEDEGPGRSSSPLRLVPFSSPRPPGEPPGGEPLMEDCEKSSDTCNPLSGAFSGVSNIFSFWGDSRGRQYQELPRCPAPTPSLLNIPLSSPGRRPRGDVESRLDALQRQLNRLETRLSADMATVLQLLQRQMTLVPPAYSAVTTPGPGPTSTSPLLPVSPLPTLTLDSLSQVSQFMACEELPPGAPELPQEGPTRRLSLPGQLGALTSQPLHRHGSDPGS
row,SMILES,"hERG current change (%, negative = inhibition) at 10uM [%]"
1,O=C(NC1CC2CCCC(C1)N2Cc1ccccc1)c1cccc(F)c1 (stereo not shown),-56.8
2,COc1cc(CN(C)CCc2ccccn2)cc(OC)c1OC.O=C(O)C(=O)O,-11.6
3,COc1ccc(C(=O)NNC(=O)CN2CCC(n3nnc4cc(C(F)(F)F)ccc43)CC2)cc1,-10.4
4,O=C(OCC(=O)N1CCN(C(=O)c2ccco2)CC1)c1cc(-c2cccc(Br)c2)nc2ccccc12,-19.6
5,O=C(CSc1nnc(-c2ccccc2O)n1Cc1ccccc1)NNC(=O)c1ccccc1O,0.52
6,CN(CCO)c1nc2c(c(=O)n(Cc3ccc(Cl)cc3)c(=O)n2C)n1C,3.79
7,COc1ccc(N(C(=O)COc2ccccc2)C2C=CS(=O)(=O)C2)cc1 (stereo not shown),-1.57
8,Cc1cccc(NC(=O)CN(C)S(=O)(=O)c2ccc3c(c2)n(C)c(=O)c(=O)n3C)c1C,-7.72
9,COc1ccc(N2CCN(C(=O)C3CCN(S(=O)(=O)c4ccc(F)cc4)CC3)CC2)cc1,-48.3
10,CC(=O)c1ccc(N2CCN(C(=O)Cc3ccccc3)CC2)c(F)c1,-9.6
11,Cc1cc(S(=O)(=O)Nc2ccc3c(c2)COC3=O)ccc1F,7.2
12,Cn1c(=O)c2c(nc(SCC(=O)NCc3ccc4c(c3)OCO4)n2Cc2ccccc2)n(C)c1=O,-46.9
13,CN(CC(=O)Nc1ccc(F)c(F)c1F)C(=O)C1CSC2(C)CCC(=O)N12 (stereo not shown),-5.92
14,c1coc(-c2nc3c4c5c(sc4ncn3n2)CCCC5)c1,10.6
15,Fc1cccc(Cl)c1CSc1nnc(CNc2ccccc2)o1,-21.5
16,CCCSc1cc(=O)n(-c2ccccc2)nc1C(=O)O,15.7
17,CCOC(=O)C1(CCOC)CCN(Cc2cccc(OCc3ccccc3)c2)CC1,-42.4
18,COc1ccc(N2CC(C(=O)N3CCOCC3)CC2=O)cc1 (stereo not shown),18.3
19,Cc1ccccc1NC(=O)C(C)N1C(=O)c2ccccc2C1=O (stereo not shown),14.7
20,COC(=O)c1cc(NC(=S)NCc2ccc(Cl)cc2)cc(C(=O)OC)c1,-20.6
21,COc1ccc(S(=O)(=O)Nc2cccc(S(=O)(=O)NC3=NCCC3)c2)cc1[N+](=O)[O-],18.6
22,CCCCCSc1cc(OC)c(CCN)cc1OC.O=C(O)/C=C\C(=O)O,-35.9

row,SMILES,"hERG current change (%, negative = inhibition) at 10uM [%]"
1,Cc1ccc(C(=O)NCc2ccco2)c(C)c1,20.5
2,COc1ccc(S(=O)(=O)N2CCCC(C(=O)NCc3ccc(F)cc3)C2)cc1 (stereo not shown),6.39
3,O=C(C1CCCN(Cc2ccccc2[N+](=O)[O-])C1)N1CCCC1.O=C(O)C(=O)O (stereo not shown),11.4
4,COc1ccc(C)cc1Nc1n[n+](-c2ccccc2)c(-c2ccc(C(=O)O)cc2)s1.[Cl-],18
5,O=C(N/C(=C/c1cccc([N+](=O)[O-])c1)C(=O)N1CCCC1)c1ccccc1,-46
6,CCOc1ccccc1NC(=O)N1CCC(C(=O)c2ccc(F)cc2)CC1,-32
7,OC(COc1ccc(F)cc1Cl)CN1CCC(Cc2ccccc2)CC1 (stereo not shown),-84.6
8,COc1ccc2[nH]c(C)c(CCN3C(=O)OC(C)(C)C3(C)O)c2c1 (stereo not shown),9.02
9,CCOC(=O)C1CCN(Cc2cn[nH]c2-c2ccccc2)CC1.O=C(O)C(=O)O,-9.8
10,CC(C)Cn1c(N)c(C(=O)COC(=O)Cc2cccc(C(F)(F)F)c2)c(=O)n(C)c1=O,-54.5
11,Cc1cc(C)n(CC(=O)NNC(=O)c2ccc(NC(=O)CC#N)cc2)n1,5.56
12,CCN(CC(=O)Nc1c(C(=O)OC)[nH]c2ccccc12)c1ccc2c(c1)OCO2,-17.4
13,Cc1cc(NC(=O)Nc2ccc(OCc3ccccc3)cc2)n(C)n1,23.8
14,O=C(c1ccco1)N1CCN(C(c2ccccc2)c2nnnn2Cc2cccs2)CC1 (stereo not shown),-38.9
15,CCCCC(C(=O)NC(=O)NCc1ccccc1)N1C(=O)c2ccccc2C1=O (stereo not shown),11
16,CC(C)[C@H](NC(=O)OC(C)(C)C)C(=O)N1CCC(C(=O)N[C@@H](C)C(=O)Nc2ccc(F)cc2)CC1,10.7
17,COc1ccc(C(=O)NCc2cccnc2)cc1,-1.7
18,O=S(=O)(/N=C(/Nc1cccc2ccccc12)c1ccc(F)cc1)c1ccccc1,-42.8
19,Cc1nonc1OCCNc1ccc([N+](=O)[O-])c2cccnc12,-18
20,CC(=O)N1CCN(C(=O)c2ccc(Oc3ccccc3)cc2)CC1,19.1
21,O=[N+]([O-])c1cccc2c(N3CCCC3)ccnc12,-77.7
22,NC1=NC[C@H](Cc2ccccc2)N1CCCCC1CCCCC1,-25.9

row,SMILES,"hERG current change (%, negative = inhibition) at 10uM [%]"
1,Brc1ccc(CN2CCN(Cc3c[nH]c4ccccc34)CC2)cc1.O=C(O)C(=O)O,-63.8
2,Cl.c1ccc(COc2ccccc2CNC23CC4CC(CC(C4)C2)C3)cc1,-83.6
3,COc1ccc(-n2c(-c3ccc(Br)cc3)n[nH]c2=S)cc1,13.3
4,CSCCC(NS(=O)(=O)c1cc(C(=O)O)ccc1Cl)C(=O)O (stereo not shown),45
5,Nn1c(Nc2ccccc2)nc2ccccc2c1=O,14.2
6,CNC(=O)c1nn(-c2ccccc2)ccc1=O,-1.51
7,O=C(O)c1ccc(CNC(=O)c2ccc(S(=O)(=O)N3CCCCC3)cc2)cc1,-1.88
8,CCN(CC)CCN1C(=O)c2ccccc2NC1c1ccc(C)cc1 (stereo not shown),-66.1
9,CC[C@H]1CC2CN3CCc4c([nH]c5ccccc45)C(C(=O)OC)(C2)C13.Cl (stereo partly shown),-2.97
10,Cc1n[nH]c(C)c1S(=O)(=O)N1CCCC(C(=O)N2CCN(c3ccc(Cl)cc3)CC2)C1 (stereo not shown),-75.1
11,O=C(Nc1ccc(S(=O)(=O)Nc2ncccn2)cc1)c1cccc(Br)c1,16.5
12,O=C(C1CC(=O)N(c2ccc(Cl)cc2)C1)N1CCOCC1 (stereo not shown),-0.293
13,CCOc1ccc(S(=O)(=O)N(CC)CC)cc1NC(=O)c1ccc(N2CCCC2=O)cc1,18.2
14,COc1cc(C(=O)NC2CCN(Cc3nnnn3Cc3ccc(F)cc3)CC2)cc(OC)c1OC,-0.888
15,O=C(O)/C=C/c1ccc2c(c1)OCCO2,-25
16,COc1ccc(N(CC(=O)Nc2ccc3c(c2)OCCO3)S(=O)(=O)c2c(C)noc2C)cc1,-6.74
17,COc1ccc(-c2csc3ncnc(N4CCN(c5ccccc5)CC4)c23)cc1,12.3
18,O=c1c2c(-c3ccc(Cl)cc3)csc2nc2n1CCC2,-28.9
19,CC1CCN(CCCNC(=O)CCCNC(=O)Cn2cnc3sc4c(c3c2=O)CCCC4)CC1,12.3
20,Cc1cc(C)cc(-n2ncc3c2CCCC3NC(=O)c2cc(C)[nH]n2)c1 (stereo not shown),-67.5
21,Cc1cccc(CN2CCCC(C(=O)c3ccc4c5c(cccc35)CC4)C2)n1 (stereo not shown),-40.7
22,CCC(=O)c1ccc(N2CCN(C(=O)c3ccccc3F)CC2)c(F)c1,-20.7

row,SMILES,"hERG current change (%, negative = inhibition) at 10uM [%]"
1,Cc1ccc(NC(=O)CN(C)C(=O)C(Sc2ccccc2)c2ccccc2)cc1 (stereo not shown),2.05
2,CN(CC(=O)NCc1ccc(F)cc1)Cc1cccc(Cl)c1,4.92
3,CCOC(=O)c1ccc(S(=O)(=O)N2CCN(CC(O)COc3ccc(C#N)cc3)CC2)cc1.O=C(O)C(=O)O (stereo not shown),-63.2
4,Cc1ccc(CNC(=O)C2CCCN(c3cnccn3)C2)cc1 (stereo not shown),-40
5,Cc1nonc1OC(C)CNc1ccc([N+](=O)[O-])cc1 (stereo not shown),-58.7
6,CC(CC(=O)NC1CCCCC1)S(=O)(=O)c1ccc2c(c1)CCN2C(=O)C1CC1 (stereo not shown),28.2
7,COc1cc2c(cc1O)CC1c3c(cc(O)c(OC)c3-2)CCN1C (stereo not shown),-59.2
8,Cc1ccc(-c2c(C(=O)NCc3ccccc3)oc(=O)c3ccccc23)cc1,1.98
9,OC(CCN1CCCCC1)c1ccc(-c2ccccc2)cc1 (stereo not shown),-56.4
10,Cc1nc(NC(=O)C2CCCCC2C(=O)O)sc1C (stereo not shown),12
11,CCN1CC(CN(C)Cc2nc(-c3ccc(C(F)(F)F)cc3)oc2C)CC1=O (stereo not shown),-51.5
12,COc1cc(OC)c2c(C)cc(=O)oc2c1,15.4
13,CCOc1ccc(NC(=O)c2ccc3c(=O)n4c(nc3c2)CCCCC4)cc1,19.5
14,OCCC1CN(C2CCN(c3ccccc3F)CC2)CCN1Cc1ccccc1 (stereo not shown),-61.8
15,Cn1c2ccccc2c2cnn(CC(=O)N3CCCCC3)c(=O)c21,-10.4
16,COc1cc(OC)cc(C(=O)NCC(=O)OC2CCCCC2=O)c1 (stereo not shown),-27.6
17,O=C(COc1ccccc1Cl)N1CCCC1,5.64
18,NC(=O)[C@@H]1CCCN1Cc1nc(Cc2ccccc2Cl)no1,14.5
19,O=C(CCc1ccccc1)Nc1ccnn1C1CCN(C/C=C/c2ccccc2)CC1,-72.1
20,CCCCOc1ccc(C2=CSC3=NCCN23)cc1[N+](=O)[O-],-71
21,Cc1cc(S(=O)(=O)Nc2ccc(C(=O)N3CCN(C(=O)c4ccco4)CC3)cc2)ccc1F,-64.4
22,NS(=O)(=O)c1ccc(NC(=O)CN2CCCN(S(=O)(=O)c3ccc(F)cc3)CC2)cc1,-17.9
